Source: PubChem (several laboratories)
HSV replic up – enhancers of HSV replication in host cells, fold increase, host cell viability. HSV replication augmentation in cells. maximum fold increase. 220,000 tested, 0.005% active; in the data active = maximum fold increase above about 1.5; inconclusive = no clear call, values can overlap the other calls; tested in PC3 cells
Insulin prom up – insulin promoter activators in MIN6 cells, imaging, high-content screening, mouse beta cells; 190,000 tested, 0.3% active; MIN6 insulin promoter-GFP reporter; stronger effect = higher value; AID 1625, 2009; z-score at 5 µM;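 active = z-score above 3 at 5 µM with at least 500 cells counted in the well; inconclusive = wells under 500 cells, flagged as cytotoxic or low count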
ROMK mod – ROMK potassium channel modulators, primary screen, cell-based, thallium flux, MLSMR library; ATP-sensitive inward rectifier potassium channel 1 (Homo sapiens), P48048; Tet-inducible ROMK, thallium flux fluorescence; actives lie on both sides; B-score at 10 µM; 130,000 tested, 2% active;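 active = signal ratio slope over the read window, or its plate-corrected B-score, at least 3 SD from the plate mean, either direction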;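 note: B-score of the F/F0 ratio slope over 7 to 12 s after thallium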
Target sequence (P48048 whole entry, looked up): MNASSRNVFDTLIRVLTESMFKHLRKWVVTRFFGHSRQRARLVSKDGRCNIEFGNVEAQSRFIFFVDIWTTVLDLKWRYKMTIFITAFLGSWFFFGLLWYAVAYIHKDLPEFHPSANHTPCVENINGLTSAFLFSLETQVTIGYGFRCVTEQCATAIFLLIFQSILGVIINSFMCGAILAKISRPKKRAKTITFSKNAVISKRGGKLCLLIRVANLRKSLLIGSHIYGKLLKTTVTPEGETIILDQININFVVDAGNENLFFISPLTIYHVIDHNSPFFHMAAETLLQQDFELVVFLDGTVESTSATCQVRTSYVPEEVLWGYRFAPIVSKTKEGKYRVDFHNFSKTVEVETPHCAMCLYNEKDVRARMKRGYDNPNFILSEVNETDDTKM
Tb hexokinase – Trypanosoma brucei hexokinase 1 inhibitors, primary screen, biochemical, G6PDH-coupled NADH absorbance, MLSCN library; hexokinase 1 [Trypanosoma brucei]; recombinant TbHK1, G6PDH-coupled NADH A340; 220,000 tested, 0.11% active; inhibition, % at 10 µM; AID 1430, 2008;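 active = inhibition of 50% or more in the single-dose primary screen; inactive = inhibition below 50%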
INS promoter inh – inhibitors of insulin promoter-driven GFP, primary screen, imaging, TRM-6 cells (human fetal islet line), eGFP reporter, cell count; inhibition, % at 2 µM; reporter expression induced with tamoxifen; 130,000 tested, 0.9% active;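 active = inhibition above the mean plus 3 SD, with well images judged a real hit on visual review, cut at about 60% in these data, passing the limit was not always enough; inconclusive = inhibition over the cutoff but images rejected on review; inactive = inhibition not above the cutoff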
Numbers stand for hits; - = inactive; ? = inconclusive; . = no result given. Only a selection was taken, and hits are over-represented in it overall.

SMILES	HSV replic up	Insulin prom up	ROMK mod	Tb hexokinase	INS promoter inh
CCN1C(=O)[C@H]2[C@H]3[C@H](O)[C@H](O)C/C(=N\OC[C@@H](C)[C@H](OCc4ccccc4)C(C)C)[C@@H]3CC[C@H]2C1=O	.	-	-	-	-
CN1C[C@@H]2C[C@@H](C3=Cc4cc(Cl)ccc4OC3)N3CCC[C@@]23C1=O	-	-	-	-	-
Nc1nc(SCC(=O)NCc2ccc3c(c2)OCO3)n[nH]1	-	-	-	-	65.0
O=C(O)CCNC1CCCCC1	-	-	.	-	.
O=C(O)C1CCCCC1C(=O)NCCc1ccccc1 (stereo not given)	-	-	.	-	-
S=C(Nc1ccccc1)N1CCN(c2ccc(N3CCOCC3)nn2)CC1	-	-	-	-	75.0
COc1ccc(N2CCN(C(=O)CN(c3ccc(Br)cc3)S(C)(=O)=O)CC2)cc1	-	-	-	-	75.0
Cc1ccc(NC(=S)c2nc3ccccc3[nH]2)cc1	-	-	.	-	81
COc1cc2c(cc1NC(=S)Nc1cccc3ccccc13)oc1ccccc12	-	-	1.4	-	-
CCSc1nc2ccccc2n1C(=O)c1ccc(S(=O)(=O)N2CCCCC2)cc1	-	.	.	-	82.2
CCN1CCN(CC(=O)Nc2c(C(=O)OC)[nH]c3cccc(Cl)c23)CC1	-	-	-	-	78.6
COc1c2c(nc3ccccc13)OC(C(C)(O)COC(C)=O)C2 (stereo not given)	-	3.26	.	-	-
O=C(Nc1nccs1)c1ccc2c(=O)n3c(nc2c1)CCCCC3	-	-	.	-	.
CNC(=S)N(CCc1ccccc1)Cc1cc2cc(OC)c(OC)cc2[nH]c1=O	-	-	-	-	62
CC(=O)c1c(C(=O)O)[nH]c(C(=O)O)c1C	-	-	-	-	.
Cc1cccc2sc(NNC(=O)c3ccc4c(c3)OCCO4)nc12	.	3.4	-	-	-
O=C(NCCCN1CCOCC1)c1c(O)c2cc(Br)cc(Br)c2[nH]c1=O	.	-	-3.32	-	-
CCCn1c2c(c(O)c(C(=O)NC)c1=O)CCCC2	-	-	.	-	-
O=C(CCSc1nc2ccccc2s1)N/N=C/c1c(O)ccc2ccccc12	-	-	.	-	-
C=CCNC(=O)c1c(Cl)nc(C)c([N+](=O)[O-])c1C	-	-	-	-	-
CCOC(=O)c1[nH]c2ccccc2c1NC(=S)Nc1cc(C)ccc1C	.	-	-	-	75.6
N#C/C(=C/c1ccc(Sc2nc3ccccc3[nH]2)o1)c1cccc(Br)c1	-	-	-	-	-
Cc1cccc(Cl)c1OCCCCn1ccnc1	-	-	.	-	-
COc1ccccc1-c1cc(C(F)(F)F)nc(S(=O)(=O)CCCC(=O)O)n1	-	.	-	-	-
CCOC(=O)c1cnc2c(C)c(C)ccc2c1Nc1ccc(S(=O)(=O)Nc2ncccn2)cc1	-	-	.	-	.
SMILES	HSV replic up	Insulin prom up	ROMK mod	Tb hexokinase	INS promoter inh
COc1ccccc1CN1CCNC(=O)C1CC(=O)NCCc1cnccn1 (stereo not given)	-	-	.	-	.
S=c1[nH]nc(-c2ccccn2)n1/N=C/c1ccc(Cl)cc1	-	-	.	-	.
O=C(N/N=C/C=C/c1ccco1)c1cccnc1	-	-	.	-	100
Cc1ccc2nc(N3CCN(S(=O)(=O)c4ccc5c(c4)OCCO5)CC3)c(C#N)cc2c1	-	-	.	-	-
CCCCc1ccc(NC(=S)N2CCC(O)CC2)cc1	-	-	-	-	.
CC(C)CSc1nsc(N)n1	-	-	.	-	86
O=C(CSc1nc2ccccc2[nH]1)Nc1c(F)cccc1F	-	-	.	-	89
CNS(=O)(=O)c1cccc(C(=O)NCC(c2cccs2)N(C)C)c1 (stereo not given)	-	-	-	-	73.3
O=C(O)c1ccc(CNC(=O)c2ccc(C(F)(F)F)cc2)cc1	-	-	-	-	73
CC(C)(C)NC(=O)/C=C/c1cccc(C(F)(F)F)c1	-	-	-	-	60.0
c1ccc(-c2nnc3ccc(N4CCCC4)nn23)cc1	-	-	.	-	.
COC(=O)c1[nH]c(=O)c2ccccc2c1O	-	.	-	-	-
O=C1CCC/C1=C/Nc1ccc(Cl)cc1	-	-	-	-	82
Cc1ccc(CNC(=O)CCS(=O)(=O)c2ccc(Cl)cc2)cc1	-	-	.	-	.
CN1/C(=C\C=Nc2cc(S(=O)(=O)N3CCOCC3)ccc2N2CCOCC2)C(C)(C)c2ccccc21	-	-	.	-	.
Cc1cccc(OCCNc2nc3c(c(=O)n(C)c(=O)n3C)n2C)c1	-	4.22	-	-	-
CC(=O)O[C@]1(C(C)=O)CC[C@H]2[C@@H]3C=C(Cl)C4=CC(=O)[C@@H]5C[C@@H]5[C@]4(C)[C@H]3CC[C@@]21C	-	.	.	.	.
Cc1ccc(NC(=O)C(C)N=C2NS(=O)(=O)c3ccccc32)cc1F (stereo not given)	-	-	.	-	.
Cc1ccc(N2CCN(C(=S)Nc3ccccc3)CC2)cc1	-	-	-	-	.
COc1ccc(-c2nnc(SCc3ccccc3F)o2)cc1	-	.	.	-	86.7
CCN(CC)C(=O)C1CCN(Cc2cccc(OCc3ccccc3)c2)CC1	-	-	-3.1	-	.
CSc1ccc(NC(=O)N2CC=C(n3c(=O)[nH]c4ccccc43)CC2)cc1	-	-	-	-	64
O=C(CN1C(=O)CSc2ccc(S(=O)(=O)N3CCOCC3)cc21)NCc1cccnc1	-	-	-	-	-
CCOC(=O)C1CCN(C(=O)CSc2n[nH]c(=O)[nH]c2=O)CC1	-	-	-	-	81.5
O=C(C1=C(O)C(=O)N(c2ncccn2)C1c1ccc(Cl)cc1)c1ccco1 (stereo not given)	-	.	.	-	-
SMILES	HSV replic up	Insulin prom up	ROMK mod	Tb hexokinase	INS promoter inh
CCOc1ccc(Br)cc1CNc1ccc2c(c1)OCCO2	-	-	-	-	.
CC(C)C(=O)Nc1ccc([N+](=O)[O-])c(C(F)(F)F)c1	-	-	-	-	87
Cc1ccc(C(=O)NC(=S)Nc2nc(-c3cccc([N+](=O)[O-])c3)cs2)c(Cl)c1	-	-	.	-	85.7
O=C(/C=C/c1ccoc1)c1ccccc1O	-	-	-	-	-
COc1ccc(OC)c(C2C(C(=O)N(C)C)=C(C)Nc3nc4ccccc4n32)c1 (stereo not given)	-	-	.	-	-
CCN(CC)c1ccc(/C=N/NC(=O)c2ccoc2C)c(O)c1	-	-	.	-	.
CN(CC(=O)NCCc1ccc(S(N)(=O)=O)cc1)c1ccccc1	-	-	-	-	.
CCCCCCc1cc2cc(-c3nnc(-c4cc(OC)c(OC)c(OC)c4)o3)c(=O)oc2cc1O	.	9.96	.	-	-
Cc1[nH]n2c(=O)c3c(nc2c1-c1ccccc1)CCC3	-	-	.	-	83
CCOC(=O)N1CCN(C(=O)c2ccc(OC)c(S(=O)(=O)N3CCOCC3)c2)CC1	-	-	-	-	77.8
O=c1c2c([N+](=O)[O-])cc([N+](=O)[O-])cc2sn1-c1ccc(Br)cc1	-	-	-	92	-
CCNC(=S)N=Nc1c(O)[nH]c2ccc(C(C)C)cc12	-	-	-	-	64
